Screening data deposited in PubChem by Sanford-Burnham Center for Chemical Genomics.
Only a selection was taken, and hits are over-represented in it overall.
Artemis inh: Artemis endonuclease inhibitors, primary screen, biochemical, fluorescence intensity, FAM/BHQ-1 hairpin substrate; Protein artemis (Homo sapiens), Q96SD1; recombinant Artemis, quenched FAM hairpin cleavage fluorescence; inhibition, % at 10 µM; 30,000 tested, 0.78% active; AID 686954, 2013;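 active means at 10 µM dose, at least 30% inhibition, measured as corrected fluorescence normalized to stimulator and neutral control wells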
Target sequence (Q96SD1 whole entry, looked up): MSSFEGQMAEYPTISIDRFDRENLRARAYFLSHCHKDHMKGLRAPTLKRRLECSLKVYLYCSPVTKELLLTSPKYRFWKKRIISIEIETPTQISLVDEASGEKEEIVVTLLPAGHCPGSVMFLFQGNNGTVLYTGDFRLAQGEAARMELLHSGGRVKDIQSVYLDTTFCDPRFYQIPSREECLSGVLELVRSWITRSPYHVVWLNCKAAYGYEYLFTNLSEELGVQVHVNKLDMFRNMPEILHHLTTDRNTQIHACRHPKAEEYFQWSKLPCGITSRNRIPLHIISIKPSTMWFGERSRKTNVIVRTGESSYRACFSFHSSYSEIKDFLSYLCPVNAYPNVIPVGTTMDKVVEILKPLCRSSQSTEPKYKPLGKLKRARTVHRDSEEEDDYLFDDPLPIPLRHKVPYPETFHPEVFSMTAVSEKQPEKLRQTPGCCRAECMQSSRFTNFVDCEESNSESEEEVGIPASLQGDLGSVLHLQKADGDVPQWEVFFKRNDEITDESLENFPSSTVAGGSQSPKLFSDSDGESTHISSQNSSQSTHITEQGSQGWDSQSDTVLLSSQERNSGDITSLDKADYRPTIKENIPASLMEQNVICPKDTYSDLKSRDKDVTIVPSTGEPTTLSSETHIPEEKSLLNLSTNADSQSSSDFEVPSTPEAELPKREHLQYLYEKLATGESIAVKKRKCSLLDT
Numbers stand for hits.

Results for Cc1cc(C)n(C(=O)CSc2nnc(SCC(=O)n3nc(C)cc3C)s2)n1 ?
Artemis inh: inactive

What do the screens show for `CCn1ncc(/C=N/NS(=O)(=O)c2ccc(Cl)cc2)c1C`?
Artemis inh: inactive

What do the screens show for `COc1cccc(C(=O)Nc2nc3c(s2)CN(C)CC3)c1`?
Artemis inh: inactive

Results for Cc1cc(C)cc(C(=O)N(NC(=O)Nc2ccc(Cl)cc2)C(C)(C)C)c1 ?
Artemis inh: inactive

How did O=c1c2c(-c3ccco3)csc2nc(SCc2cn3cccnc3n2)n1-c1ccccc1 do in these assays?
Artemis inh: 31

What do the screens show for `CC1CCCCN1C(=O)c1ccc(S(=O)(=O)N2CCCCC2C)cc1` (stereo unspecified)?
Artemis inh: inactive

Results for CCN(CC)c1ccc(C(=O)n2cnc3ccccc32)cc1 ?
Artemis inh: 30

Results for O=c1cc(-c2ccccc2)nc2nc(-c3ccco3)[nH]n12 ?
Artemis inh: 36

What do the screens show for `COc1ccc(C(=O)CSc2nnc(-c3ccccc3)o2)cc1`?
Artemis inh: inactive

How did Cc1cc(C)c(C(N)=O)c(Nc2ccc3c(c2)OCCO3)n1 do in these assays?
Artemis inh: inactive

What do the screens show for `N#Cc1nc(-c2ccc(OCc3ccc(Cl)cc3)cc2)oc1NCCCn1ccnc1`?
Artemis inh: 49

What do the screens show for `CCC(=O)N(C)/C=C1\Sc2ccccc2C1=O`?
Artemis inh: inactive

Results for CC(C)c1ccc(NC2(C#N)C(=O)Nc3ccccc32)cc1 (stereo unspecified) ?
Artemis inh: inactive

What do the screens show for `CC(=O)Nc1ccc(Cl)cc1C(=O)O`?
Artemis inh: inactive

What do the screens show for `Nc1[nH]n2c(=O)c3c(nc2c1N=Nc1ccc(Cl)cc1)CCCC3`?
Artemis inh: 30

Results for C/C(CC(=O)Nc1ccc(N(C)C)cc1)=N\NC(=O)c1ccccn1 ?
Artemis inh: 33

How did C=CCn1c(O)c(CN2CCOCC2)c(C)c(C#N)c1=O do in these assays?
Artemis inh: inactive

What do the screens show for `COc1cccc(-c2nnc(SCC(=O)N3CCOCC3)o2)c1`?
Artemis inh: inactive

What do the screens show for `Cc1ccc(C(=O)Nc2ccc3cn[nH]c3c2)cc1S(=O)(=O)N1CCCCC1`?
Artemis inh: inactive

How did COc1ccc(NC(=O)c2cccs2)cc1 do in these assays?
Artemis inh: inactive

Results for CCC(=O)Nc1ccc2oc(-c3ccccc3Br)nc2c1 ?
Artemis inh: inactive

How did CCC(NC(=O)NCc1cccnc1)(C(F)(F)F)C(F)(F)F do in these assays?
Artemis inh: inactive

What do the screens show for `Cc1cc(Oc2ccc(C#N)cc2)nc(NCc2ccccc2)n1`?
Artemis inh: inactive

What do the screens show for `c1ccc2nc(N3CCOCC3)cnc2c1`?
Artemis inh: inactive

How did CS(=O)(=O)N(CCc1ccccc1)CC(=O)NCc1cccnc1 do in these assays?
Artemis inh: inactive

What do the screens show for `CN(Cc1nc(-c2ccncc2)no1)S(=O)(=O)c1ccc(Br)cc1`?
Artemis inh: inactive

Results for CC(=O)NC(c1ccco1)c1ccc2cccnc2c1O (stereo unspecified) ?
Artemis inh: inactive

Results for C=CCOC(=O)C(C#N)c1nc2ccccc2nc1N1CCN(c2ccccc2OC)CC1 (stereo unspecified) ?
Artemis inh: inactive

Results for CCN(CC)c1ccc(NC(=O)CSc2nc3ccccc3c(=O)[nH]2)cc1 ?
Artemis inh: inactive

What do the screens show for `Cc1ccc(C2C(C#N)=C(N)N(c3ncn[nH]3)C3=C2C(=O)CC(C)(C)C3)cc1` (stereo unspecified)?
Artemis inh: inactive

How did COc1ccc(C2CC(c3ccccc3)n3nc(NC(=O)c4cccs4)nc3N2)cc1 (stereo unspecified) do in these assays?
Artemis inh: 59

What do the screens show for `Cc1cc(NC(c2ccc(Cl)cc2)c2ccc3cccnc3c2O)no1` (stereo unspecified)?
Artemis inh: inactive

What do the screens show for `Cc1ccc(-c2cc(C(=O)n3cnc4ccccc43)c3ccccc3n2)cc1C`?
Artemis inh: inactive

What do the screens show for `CCCc1cc(C(=O)N/N=C/c2ccc(C)o2)c2ccccc2n1`?
Artemis inh: inactive

What do the screens show for `COc1cccc(/C=N/NC(=O)c2c(-c3ccccc3)noc2C)c1O`?
Artemis inh: inactive

Results for CN(C)S(=O)(=O)c1cccc(CSc2cccc[n+]2[O-])c1 ?
Artemis inh: inactive

Results for CCN1CCCC1CNS(=O)(=O)c1ccc(C(=O)Nc2ccccc2)cc1 (stereo unspecified) ?
Artemis inh: inactive

Results for CCN1CCc2c(sc(NC(=S)NC(=O)c3ccccc3)c2C#N)C1 ?
Artemis inh: inactive

Results for CC1CCc2nc(NC(=O)CN3CCOCC3)sc2C1 (stereo unspecified) ?
Artemis inh: inactive

Results for COc1ccccc1N1CCN(c2nc(N)c(C#N)c(CC#N)c2C#N)CC1 ?
Artemis inh: inactive

What do the screens show for `CCOc1cc(C)c(Cl)cc1S(=O)(=O)NCC1CCCO1` (stereo unspecified)?
Artemis inh: inactive

How did CCC(C)n1c(NC(=O)c2ccccc2)c(C#N)c2nc3ccccc3nc21 (stereo unspecified) do in these assays?
Artemis inh: 39
